Data from the supplement of paper PMC7411054.
Where a name gives a salt, the structure may show the parent alone.

Assays:
Conditions in all cases: treatment time: 24 h
[1] = test system: HepG2-ACTB-RAB5A; assay: lowest phenotypically active concentration; higher = less potent
How it was run: (§1)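 Cells from fifteen gene-edited reporter lines (A549, HepG2 and WPMY1) were treated for 24 h at 0.3, 1, 3 or 9 µM and imaged live, four wells per condition. Features were normalised per well to solvent control wells. A condition deviated if ≥3 of 4 wells passed the 95th percentile of control Euclidean distances and was reproducible if its median replicate Pearson correlation beat the 95th percentile of non-replicates; phenotypic activity needed both.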

[2] = test system: HepG2-CANX-COX4; assay: as above
How it was run: as §1

[3] = test system: HepG2-TP53BP1-CLTA; assay: as above
How it was run: as §1

[4] = test system: HepG2-TUBA1B-RELA; assay: as above
How it was run: as §1

[5] = test system: WPMY1-ACTB-RAB5A; assay: as above
How it was run: as §1

[6] = test system: WPMY1-CANX-COX4; assay: as above
How it was run: as §1

[7] = test system: WPMY1-GM130-SQSTM1; assay: as above
How it was run: as §1

[8] = test system: WPMY1-TP53BP1-CLTA; assay: as above
How it was run: as §1

[9] = test system: WPMY1-TUBA1B-RELA; assay: as above
How it was run: as §1

[10] = test system: WPMY1-ACTB-RAB5A; assay: phenotypically active (imaging signature differs from DMSO and reproducible) at any of 0.3-9 uM (binary (1 = active, 0 = inactive)); higher = active
How it was run: as §1

CNC1CCC2(C)C(=CCC3C2CCC24CN(C)C(C)C2CCC34)C1 (stereo not given) [Isoconessimine]
1 µM: lowest phenotypically active concentration [1] | lowest phenotypically active concentration [3] | lowest phenotypically active concentration [4] | lowest phenotypically active concentration [5]
9 µM: lowest phenotypically active concentration [2]
3 µM: lowest phenotypically active concentration [6] | lowest phenotypically active concentration [7] | lowest phenotypically active concentration [8] | lowest phenotypically active concentration [9]
active: phenotypically active [10] 1

CC[C@@H](N)CNc1ccnc(-c2cc(-c3cnn(C)c3)ccc2O)n1
active: phenotypically active [10] 1
1 µM: lowest phenotypically active concentration [1] | lowest phenotypically active concentration [2] | lowest phenotypically active concentration [3] | lowest phenotypically active concentration [4] | lowest phenotypically active concentration [6] | lowest phenotypically active concentration [7] | lowest phenotypically active concentration [8] | lowest phenotypically active concentration [9]
3 µM: lowest phenotypically active concentration [5]

CC(C)(C)c1cnc(CSc2cnc(NC(=O)C3CCNCC3)s2)o1
active: phenotypically active [10] 1
≤ 0.3 µM: lowest phenotypically active concentration [1] | lowest phenotypically active concentration [2] | lowest phenotypically active concentration [3] | lowest phenotypically active concentration [4] | lowest phenotypically active concentration [5] | lowest phenotypically active concentration [6] | lowest phenotypically active concentration [7] | lowest phenotypically active concentration [8] | lowest phenotypically active concentration [9]

CC(C)n1c(/C=C/[C@@H](O)C[C@@H](O)CC(=O)O)c(-c2ccc(F)cc2)c2ccccc21.CC(C)n1c(/C=C/[C@H](O)C[C@H](O)CC(=O)O)c(-c2ccc(F)cc2)c2ccccc21 [Fluvastatin sodium]
1 µM: lowest phenotypically active concentration [1] | lowest phenotypically active concentration [2] | lowest phenotypically active concentration [3] | lowest phenotypically active concentration [4] | lowest phenotypically active concentration [6] | lowest phenotypically active concentration [8] | lowest phenotypically active concentration [9]
active: phenotypically active [10] 1
≤ 0.3 µM: lowest phenotypically active concentration [5] | lowest phenotypically active concentration [7]

Nc1nc(Cl)nc2c1ncn2[C@H]1C[C@H](O)[C@@H](CO)O1 [cladribine]
3 µM: lowest phenotypically active concentration [7]
active: phenotypically active [10] 1
1 µM: lowest phenotypically active concentration [5] | lowest phenotypically active concentration [8] | lowest phenotypically active concentration [9]
9 µM: lowest phenotypically active concentration [6]
≤ 0.3 µM: lowest phenotypically active concentration [1] | lowest phenotypically active concentration [2] | lowest phenotypically active concentration [3] | lowest phenotypically active concentration [4]

CC(=C/[C@@H](C)C(=O)c1ccc(N(C)C)cc1)/C=C/C(=O)NO [Trichostatin A]
active: phenotypically active [10] 1
≤ 0.3 µM: lowest phenotypically active concentration [1] | lowest phenotypically active concentration [2] | lowest phenotypically active concentration [3] | lowest phenotypically active concentration [4] | lowest phenotypically active concentration [5] | lowest phenotypically active concentration [6] | lowest phenotypically active concentration [7] | lowest phenotypically active concentration [8] | lowest phenotypically active concentration [9]

Cc1c(NC(=O)OC[C@@H]2COCCN2)cn2ncnc(Nc3ccc4c(cnn4Cc4cccc(F)c4)c3)c12
9 µM: lowest phenotypically active concentration [2] | lowest phenotypically active concentration [7] | lowest phenotypically active concentration [8]
1 µM: lowest phenotypically active concentration [4]
3 µM: lowest phenotypically active concentration [1] | lowest phenotypically active concentration [3] | lowest phenotypically active concentration [5] | lowest phenotypically active concentration [6] | lowest phenotypically active concentration [9]
active: phenotypically active [10] 1

NC(=O)Nc1cc(-c2cccc(F)c2)sc1C(=O)N[C@H]1CCCNC1 [AZD 7762 hydrochloride]
≤ 0.3 µM: lowest phenotypically active concentration [1] | lowest phenotypically active concentration [3] | lowest phenotypically active concentration [4] | lowest phenotypically active concentration [5] | lowest phenotypically active concentration [6] | lowest phenotypically active concentration [8] | lowest phenotypically active concentration [9]
active: phenotypically active [10] 1
1 µM: lowest phenotypically active concentration [2] | lowest phenotypically active concentration [7]

O=C(Nc1ccc(-c2ccnc(Nc3ccc(N4CCOCC4)cc3)n2)cc1)[C@@H]1CCCN1
9 µM: lowest phenotypically active concentration [3]
3 µM: lowest phenotypically active concentration [1] | lowest phenotypically active concentration [2] | lowest phenotypically active concentration [4] | lowest phenotypically active concentration [5] | lowest phenotypically active concentration [6] | lowest phenotypically active concentration [7] | lowest phenotypically active concentration [8] | lowest phenotypically active concentration [9]
active: phenotypically active [10] 1

NCC(=O)Nc1ccc(-n2nc(C(F)(F)F)cc2-c2ccc3c(ccc4ccccc43)c2)cc1
1 µM: lowest phenotypically active concentration [1] | lowest phenotypically active concentration [2] | lowest phenotypically active concentration [3] | lowest phenotypically active concentration [4] | lowest phenotypically active concentration [6] | lowest phenotypically active concentration [7]
≤ 0.3 µM: lowest phenotypically active concentration [5] | lowest phenotypically active concentration [8] | lowest phenotypically active concentration [9]
active: phenotypically active [10] 1

Nc1nc(Cl)nc2c1ncn2[C@@H]1O[C@H](CO)[C@@H](O)[C@@H]1F [clofarabine]
3 µM: lowest phenotypically active concentration [7]
9 µM: lowest phenotypically active concentration [6]
active: phenotypically active [10] 1
≤ 0.3 µM: lowest phenotypically active concentration [1] | lowest phenotypically active concentration [2] | lowest phenotypically active concentration [3] | lowest phenotypically active concentration [4] | lowest phenotypically active concentration [5] | lowest phenotypically active concentration [8] | lowest phenotypically active concentration [9]

CC(=O)O[C@H]1C(=O)[C@@]2(C)[C@H]([C@H](OC(=O)c3ccccc3)[C@]3(O)C[C@H](OC(=O)[C@H](O)[C@@H](NC(=O)c4ccccc4)c4ccccc4)C(C)=C1C3(C)C)[C@]1(OC(C)=O)CO[C@@H]1C[C@@H]2O [paclitaxel]
≤ 0.3 µM: lowest phenotypically active concentration [1] | lowest phenotypically active concentration [2] | lowest phenotypically active concentration [3] | lowest phenotypically active concentration [4] | lowest phenotypically active concentration [5] | lowest phenotypically active concentration [7] | lowest phenotypically active concentration [8] | lowest phenotypically active concentration [9]
active: phenotypically active [10] 1
9 µM: lowest phenotypically active concentration [6]

Cc1ccc2nc(NCCN)c3ncc(C)n3c2c1
active: phenotypically active [10] 1
3 µM: lowest phenotypically active concentration [1] | lowest phenotypically active concentration [2] | lowest phenotypically active concentration [3] | lowest phenotypically active concentration [4] | lowest phenotypically active concentration [5] | lowest phenotypically active concentration [6] | lowest phenotypically active concentration [7] | lowest phenotypically active concentration [8] | lowest phenotypically active concentration [9]

COc1ccccc1S(=O)(=O)Nc1ccc2c(c1)CN(C)C(=O)N2
1 µM: lowest phenotypically active concentration [1]
active: phenotypically active [10] 1
3 µM: lowest phenotypically active concentration [2] | lowest phenotypically active concentration [3] | lowest phenotypically active concentration [4] | lowest phenotypically active concentration [5] | lowest phenotypically active concentration [6] | lowest phenotypically active concentration [7] | lowest phenotypically active concentration [9]
9 µM: lowest phenotypically active concentration [8]

COc1cc(/C=C/C(=O)N2CCC=CC2=O)cc(OC)c1OC [Piperlongumine]
9 µM: lowest phenotypically active concentration [3] | lowest phenotypically active concentration [5] | lowest phenotypically active concentration [6] | lowest phenotypically active concentration [8] | lowest phenotypically active concentration [9]
active: phenotypically active [10] 1
3 µM: lowest phenotypically active concentration [1] | lowest phenotypically active concentration [2] | lowest phenotypically active concentration [4] | lowest phenotypically active concentration [7]

CC(=O)NCC(=O)N1[C@@H]2CC[C@H]1c1ccc(Nc3ncc(C(F)(F)F)c(NC4CCC4)n3)cc12
≤ 0.3 µM: lowest phenotypically active concentration [1] | lowest phenotypically active concentration [2] | lowest phenotypically active concentration [3] | lowest phenotypically active concentration [4] | lowest phenotypically active concentration [5] | lowest phenotypically active concentration [6] | lowest phenotypically active concentration [7] | lowest phenotypically active concentration [8] | lowest phenotypically active concentration [9]
active: phenotypically active [10] 1

O=C(CCCc1ccc(-c2ccccc2F)cc1)Nc1ccc(O)cc1
1 µM: lowest phenotypically active concentration [5] | lowest phenotypically active concentration [6] | lowest phenotypically active concentration [7] | lowest phenotypically active concentration [8] | lowest phenotypically active concentration [9]
active: phenotypically active [10] 1
9 µM: lowest phenotypically active concentration [3]
3 µM: lowest phenotypically active concentration [1] | lowest phenotypically active concentration [2] | lowest phenotypically active concentration [4]

O=C(Nc1c[nH]nc1-c1nc2cc(CN3CCOCC3)ccc2[nH]1)NC1CC1
active: phenotypically active [10] 1
≤ 0.3 µM: lowest phenotypically active concentration [1] | lowest phenotypically active concentration [2] | lowest phenotypically active concentration [3] | lowest phenotypically active concentration [4] | lowest phenotypically active concentration [5] | lowest phenotypically active concentration [6] | lowest phenotypically active concentration [7] | lowest phenotypically active concentration [8] | lowest phenotypically active concentration [9]
